Data on 20 compounds can be found in PubChem BioAssay (NCI).

This is part of a sample that, as a whole, favours compounds with a hit. Of some 83,000 tested, about 20% had one in any assay.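 Interpretation: 100, growth as untreated; towards 0, rising growth inhibition; 0, no net growth; 0 to -100, cell death. Compounds scoring below 10 were considered active.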 Values without a mark were called inactive. Calls of active or inactive are those of the source.

Experiment in all cases: NCI-60 one-dose screen, 48 h (100 = growth as untreated, 0 = no growth, -100 = all killed)
Holding throughout (settings): 10 µM unless noted

In test [1] the test system is HCT-15 colon.
Test [2] has as its system HT29 colon.
Test [3] relates to SNB-75 CNS.
Test [4] relates to SNB-19 CNS.
For test [5], the system named is PC-3 prostate.
Test [6] concerns SK-MEL-5 melanoma.
For test [7], the system named is UACC-62 melanoma.
Test [8] concerns LOX IMVI melanoma.
Test [9] relates to SK-MEL-28 melanoma.
The test system of test [10] is U251 CNS.

For `COc1ccc(C(=O)C[C@]2(O)C(=O)Nc3c(Cl)ccc(Cl)c32)cc1`, the growth was 22.6% in [1]; 15.9% in test [2]; -39.5% (active) in [3]; 38.9% in [4]; 34.3% in test [5]; 34.6% in test [6]. The growth in test [7] was 46.4%; in test [8], 45.9%; in [9] it was 60.4%.
On to `COc1ccc(NC(=O)n2nc(/C=C\c3ccc(O)c(OC)c3)cc2/C=C\c2ccc(O)c(OC)c2)cc1`, for which the growth in [1] is 13.2%; in test [2] it was 31.3%; in test [3], 32.6%; in test [4] it was 38.9%; in [10], 26%; in test [5], 28.4%. In addition, the growth in test [7] is 25.5%; in [8], 27.6%; in [9], 34.5%.
Regarding `CC(C)(C)NC(=O)C(OC(=O)c1cccc(Cl)c1)c1ccc(Cl)cc1` (stereo unspecified), the growth in [1] is 103%; in test [2], 87.6%; in test [3], 103%; in [4], 103%; in test [10], 94.5%; in test [5], 94%. Further, the growth in test [7] was 104%; in test [8], 94.1%; in [9], 105%.
Turning to `CC(C)C(=O)Nc1ccc(-c2nc(-c3cccc(OCCN4CCOCC4)c3)c(-c3ccnc(Br)c3)[nH]2)cc1`, the growth is 20.1% in test [1]; 16.9% in test [2]; -4.1% (active) in test [3]; 51.4% in test [4]; 25% in [10]; 40.7% in test [5]. For the same compound, the figures for the growth in test [7], in test [8] and in test [9] were 33.5%, 27.7% and 43.9%, respectively.
With `CCc1ccc(Oc2c(-c3ccc(OCCc4cccc(C(F)(F)F)c4)cc3O)n[nH]c2C(F)(F)F)cc1`, the growth in test [1] was 23.8%; in test [2] it was 86.1%; in [3] it was 63.3%; in test [4], 39.8%; in test [10] it was 12.1%; in test [5] it was 46.1%. The growth in [7] was 18.6%; in [8], 17.6%; in test [9], 44.3%.
Take `Cc1nc(NC(=O)COc2ccc(/C=C3\Cc4ccc(Cl)cc4C3=O)cc2)sc1C`: the growth is 104% in [1]; 114% in [2]; 108% in [3]; 106% in test [4]; 99.4% in [10]; 91.9% in test [5]. Besides, the growth was 72.7% in test [8] and 132% in [9].
As to `CN1CCN(c2ccc(-c3cc4c(Nc5ccc(F)c(Cl)c5)ncnn4c3)cc2)CC1`, the growth in test [1] was -12.8% (active); in test [2], 7.09% (active); in test [3], 80.5%; in test [4], 103%; in [10], 66%; in test [5], 80.8%. Further, the growth is 53.2% in test [7] and 71.5% in test [9].
Consider `COc1ccc(C(=O)/C=C/c2sc(Cl)nc2Cl)cc1`, for which the growth in [1] is 13.1%; in test [2], 31.9%; in test [3] it was 50.9%; in test [4] it was 68.9%; in test [10] it was 16.5%; in test [5], 52.3%. Also, the growth in test [8] was -49.9% (active); in [9] it was 53.2%.
On to `CCc1cccc2c1S/C(=C/c1ccc(OC)cc1)C2=O`, for which the growth in [1] was 28.1%; in test [2], 84.5%; in test [3], 26.6%; in test [4], 45.2%; in test [5] it was 33.9%; in test [6] it was 57.2%. Further, the results for the growth in test [7], in [8] and in test [9] were 31.2%, 40.3% and 59.3%, respectively.
`NC1=C(c2nn[nH]n2)C(c2ccccc2Cl)c2ccc3ccccc3c2O1` (stereo unspecified): the growth in test [1] is 46.8%; in test [2], 132%; in test [3], 56.7%; in test [4] it was 79.2%; in [10], 77.8%; in test [5], 57.5%. Also, the values for the growth in test [7], in [8] and in [9] were 71.2%, 77.8% and 75.6%, respectively.
For the compound `N#C/C(=C\c1cccc2cnccc12)n1nnc2cccc(F)c21`, the growth is 10.2% in [1]; 27.5% in [2]; -5.04% (active) in test [3]; 80.7% in test [4]; 78.9% in [10]; 48.7% in [5]. For the same compound, the values for the growth in [7], in test [8] and in test [9] were 36.5%, 14.9% and 37.1%, respectively.
Take `CCCCOc1nc2c(C)cccc2cc1-c1cc(-c2ccc(Cl)cc2)nc(-c2ccc(Cl)cc2)c1`: the growth in [1] was 103%; in test [2], 103%; in test [3] it was 106%; in [4], 92.3%; in [10], 100%; in test [5], 94.8%. The results for the growth in test [8] and in test [9] were 98.3% and 101%, respectively.
As for `Cc1ccc2c(n1)C(=O)C(Cl)=C(Nc1ccccc1C(C)C)C2=O`, the growth in [1] is 27.6%; in test [2] it was 106%; in test [3] it was 85.7%; in test [4], 76.7%; in test [5], 53.9%; in test [6], 69%. Moreover, the growth in test [7] was 45.2%; in test [8] it was 14.7%; in [9] it was 65.8%.
For `Cc1nc2ccccc2c(/C=C/c2ccc(Cl)cc2)c1C(=O)/C=C/c1ccc(C(F)(F)F)cc1`, the growth was -31.6% (active) in test [1]; 3.52% (active) in test [2]; -79.6% (active) in test [3]; -80.4% (active) in [4]; -84.5% (active) in test [10]; -52.3% (active) in test [5]. For the same compound, the growth is -59.3% (active) in test [7], -89% (active) in [8] and -69.7% (active) in [9].
Take `Cc1ccc(-c2nc(SCC(=O)Nc3nc(-c4ccc(Cl)cc4)cs3)[nH]c(=O)c2C#N)cc1`: the growth is 90.2% in test [1]; 95.9% in test [2]; 87.4% in test [3]; 108% in test [4]; 90.3% in test [5]; 102% in test [6]. Besides, the growth in [7] was 90.5%; in [8] it was 108%; in test [9], 108%.
For the compound `CC(=O)N1N=C(c2ccc(Nc3nc(Nc4ccc(F)cc4)nc(Nc4ccc(Cl)cc4)n3)cc2)CC1c1ccc(Cl)cc1` (stereo unspecified), the growth in test [1] was 93.4%; in [2], 106%; in [3] it was 70.1%; in test [4], 83.5%; in test [10], 94.7%; in [5] it was 68.8%. Besides, the growth was 99% in test [7], 89.8% in [8] and 121% in [9].
As for `COc1ccc([C@H]2c3cc(OC)c(OC)cc3C=C(C=O)C2CO)cc1OC` (stereo partly specified), the growth is 43.1% in [1]; 19% in test [2]; 15.8% in test [3]; 50.9% in test [4]; 29% in test [5]; 24.6% in test [6]. For the same compound, the growth is 33.9% in test [7], 46.3% in [8] and 55.3% in [9].
`Cc1ccc2sc3c(NCCN)nc4ccccc4c3c(=O)c2c1`: the growth in test [1] was 29%; in test [2] it was 10.8%; in [3] it was 77.2%; in test [4], 81%; in test [5], 79.5%; in test [6], 95.6%. Besides, the growth is 99.4% in [7], 15.6% in [8] and 111% in [9].
For `COc1ccc(N2C(=O)C(Oc3ccccc3)C2c2ccc(C)cc2)cc1` (stereo unspecified), the growth is 91.2% in test [1]; 97.8% in [2]; 97.7% in [3]; 101% in test [4]; 90.1% in test [10]; 97.6% in test [5]. Also, the growth in test [7] was 102%; in test [8] it was 98.1%; in [9] it was 99.5%.
Consider `Cc1cc(O)c(C2=NN(c3ccc(S(N)(=O)=O)cc3)C(/C=C/c3ccccc3)C2)cc1Cl` (stereo unspecified), for which the growth in [1] is 85.7%; in test [2], 33.5%; in test [3], 51.3%; in [4] it was 66.4%; in [10] it was 22.5%; in test [5], 32.6%. Besides, the growth in test [7] was -10.9% (active); in [8], 18.5%; in [9], 23.9%.
